Compound activity deposited in PubChem BioAssay by National Center for Advancing Translational Sciences (NCATS).
Sm TGR inh – inhibitors of Schistosoma mansoni thioredoxin glutathione reductase; actives 3% (n = 360,000); purified TGR, DTNB reduction, TNB absorbance 405 nm; Q962Y6; Potency, µM (series often up to 114 µM), without a hit: at the highest dose activity change, negative = inhibition, usual class: inhibitors; also: potency is read from the fitted curve at half-maximal effect; nearly all actives have a fitted effect of over 60% in size
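TGR 20 nM + NADPH 100 uM (dispensed conc.), cpd preinc 15 min RT; start with NADPH (500 uM addition) then DTNB (15 mM addition). Kinetic TNB absorbance, 405 nm filter. Four-parameter Hill fit across titration.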
Pf growth 48h – inhibits P. falciparum growth in the first generation, 48 h | P. falciparum luciferase growth in erythrocytes, 48 h | Potency, µM (top dose mostly 28.7 µM), inactives show top-dose activity change, negative = inhibition, actives largely listed as inhibitors | actives 5.9% (n = 310,000) | AID 504832; also: potency is read from the fitted curve at half-maximal effect
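Compounds are pin-transferred into medium, infected erythrocytes (2% hematocrit, 0.1% parasitemia final) are added, and plates sit one parasite generation at 37 C in 5% CO2. Detection reagent is then added and luminescence measured.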
Giardia FBPA inh – inhibitors of Giardia lamblia fructose-1,6-bisphosphate aldolase. A8B2U2. purified Giardia FBPA. Potency, µM (highest dose often 59.6 µM), inactives show top-dose activity, negative = inhibition, hits mostly inhibitors. actives 0.71% (n = 290,000). AID 2451; also: potency is read from the fitted curve at half-maximal effect; nearly all actives have a fitted effect of over 55% in size
Target sequence (A8B2U2 whole entry, looked up): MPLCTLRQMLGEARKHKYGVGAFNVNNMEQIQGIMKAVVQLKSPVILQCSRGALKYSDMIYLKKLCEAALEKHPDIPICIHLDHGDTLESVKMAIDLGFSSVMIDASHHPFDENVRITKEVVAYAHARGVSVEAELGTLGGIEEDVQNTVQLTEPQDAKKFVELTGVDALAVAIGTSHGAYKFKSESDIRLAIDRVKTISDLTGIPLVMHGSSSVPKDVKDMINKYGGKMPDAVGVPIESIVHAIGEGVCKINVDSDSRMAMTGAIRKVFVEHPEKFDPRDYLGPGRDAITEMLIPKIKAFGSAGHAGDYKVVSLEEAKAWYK
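Giardia FBPA (40 nM reagent) was preincubated 10 min at RT with compound (up to 57.5 uM final), then substrate plus GAPDH/TPI/NAD/arsenate coupling system with diaphorase/resazurin was added; resorufin fluorescence (525/598 nm) was read after 20 min.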
Pf growth 96h – inhibits malaria parasite growth, 96 h. actives 6.9% (n = 320,000). AID 504834. Potency, µM (series often up to 28.7 µM), for inactives: at the top dose activity change, negative = inhibition, hits mostly inhibitors. P. falciparum luciferase reporter growth, 96 h; also: potency is read from the fitted curve at half-maximal effect
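Readout is luminescence from an integrated firefly luciferase in P. falciparum. Red cells, 2% hematocrit and 0.05% parasitemia final, were cultured with compound through two parasite generations (96 hours) at 37 C, 5% CO2.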
HCMV antiviral – inhibitors of human cytomegalovirus | HFF cells, HCMV-luciferase reporter, 72 h; hits give low values | activity change, negative = inhibition, % at 57.5 µM | actives 4.5% (n = 410,000); in the data active = activity change below about -60%; inconclusive = no clear call, values can overlap the other calls; inactive = above about -39%
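Two-dose cell screen: HFF monolayers treated with compounds and infected with luciferase-expressing HCMV at 1 PFU/cell, 72 h at 37C, then lysed for luciferase measurement.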
* hit, by the source's call; u = inconclusive; x = no result shown; [ ] = another dose, or the depositor's remark. The list is not random: actives were taken first. Their share in the collection is about 14%. Unless noted, calls follow the shape of the dose curve; as a rule, active = well fitted curve in the direction sought with a large enough effect; inconclusive = small, poorly fitted or top-dose-only effect, or another doubt; inactive = no such curve, though single readings can be large; an effect the other way counts as inactive or inconclusive. % is scaled to controls: 0 for no effect and ±100 for the full control effect.

SMILES	Sm TGR inh	Pf growth 48h	Giardia FBPA inh	Pf growth 96h	HCMV antiviral
CNC(=O)/C(C#N)=C/c1c(N2CCN(c3cccc(Cl)c3)CC2)nc2c(C)cccn2c1=O	2%	-21%	5%	u	-33
COc1cc(/C=C(/C#N)c2nc(-c3cc4ccccc4oc3=O)cs2)cc([N+](=O)[O-])c1O	16%	2.3µM*	-9%	u	-87*
COc1cccc(NC(=O)CSc2nc3ccccc3c(=O)n2C)c1	5%	12µM*	13%	u	u
CC(C)(C)c1cc(C(=O)Nc2cccnc2)cc(C(=O)Nc2cccnc2)c1	-9%	x	-6%	0.83µM*	39
CCOC(=O)C1=C(C)OC(N)=C(C#N)C1c1ccc(O)c(OC)c1 (stereo unspecified)	-15%	x	-2%	u	-15
CCOC(=O)C1CCN(c2c(NCc3ccc(C(=O)NCCOC)cc3)c(=O)c2=O)CC1	0%	-12%	-3%	70%	u
Cc1ccc(NC(=O)N(Cc2cc3cc(C)cc(C)c3[nH]c2=O)CC2COCCO2)cc1 (stereo unspecified)	-9%	10%	-5%	u	u
COc1ccccc1C(=O)Nc1ccc(S(=O)(=O)N2CCCCC2c2cccnc2)cc1 (stereo unspecified)	-2%	u	-6%	3.3µM*	0
COc1cc(C[C@@H](C)[C@@H](C)Cc2ccc(O)c(OC)c2)ccc1O	x	x	x	x	-10
COc1ccc(-n2c(SCC(=O)Nc3ccccc3)nnc2-c2ccc(NS(=O)(=O)c3ccc(C)cc3)cc2)cc1	0%	x	3%	3.3µM*	-36
CC(C)C(NC(=O)c1ccco1)C(=O)OCC(=O)N1CC(=O)Nc2ccccc21 (stereo unspecified)	-4%	34%	x	-2%	-31
CCOC(=O)c1c(NC(=O)c2cccc(N3C(=O)CCC3=O)c2)sc(C)c1C	-13%	31%	-6%	-20%	-18
CCOc1ccc(S(=O)(=O)NCCC(=O)N2CCN(c3ccccc3O)CC2)cc1	-5%	u	x	-25%	-18
CC(C)C(=O)N1CCC[C@@H]1c1noc2ccccc12	x	x	x	x	-15
C/C(CC(=O)NCc1ccc(F)cc1)=N\NC(N)=S	-14%	u	u	19%	13
CCCNC(=O)c1ccc(Cn2c(=O)c3cccn3c3cccnc32)cc1	2%	x	x	x	-23
Cc1ccc(N/N=C(\Cc2nc3ccccc3[nH]2)c2ccccc2)cc1	40µM*	9.3µM*	1%	u	x
CCc1cc(C(=O)N(C)CC(=O)Nc2c(Cl)cccc2Cl)sc1C	-5%	u	x	-88%	-67*
COc1cccc(Oc2ccc(C(F)(F)F)cc2NC(=O)CCc2nc3ccccc3c(=O)[nH]2)c1	2%	5.9µM*	x	1.7µM*	108
COc1ccc(Cl)cc1NC(=O)CSc1nc2c(oc3ccccc32)c(=O)n1Cc1ccco1	7%	x	x	x	15
CCc1ccc(NC2=NCC(=O)N2Cc2ccc3c(c2)OCO3)cc1	3%	0%	-15%	9.3µM*	81
CCn1ccc2cc(OC)ccc2c1=S	-22%	u	u	83%	189
CN(C)N1C(N)=C(C#N)C(c2ccsc2)C2=C1CCCC2=O (stereo unspecified)	6%	u	-26%	9.3µM*	-1
NS(=O)(=O)c1ccc(CCNC(=O)c2cc(-c3ccc(Br)cc3)nc3ccccc23)cc1	-3%	u	1%	u	-88*
CCN1CCN(Cc2ccc(NC(=O)c3cc(NC(=O)c4cnn(-c5ccccc5)c4N)cc(OC)c3)cc2C(F)(F)F)CC1	3%	1.9µM*	2%	0.83µM*	-36
SMILES	Sm TGR inh	Pf growth 48h	Giardia FBPA inh	Pf growth 96h	HCMV antiviral
Cc1ccc(-c2nc(Nc3ccc(O)cc3)c3ccccc3n2)cc1	-3%	x	9%	-1%	36
COc1ccc(CCNCC(O)COc2cccc(Br)c2)cc1OC (stereo unspecified)	-27%	u	-28%	9.3µM*	-33
NC1(C(=O)O)CCCc2ccc(N(CCCl)CCCl)cc21 (stereo unspecified)	x	x	x	x	-63*
O=C1C(O)=C(O)C(=O)C(O)=C1O	x	u	13µM*	u	x
Cc1ccc(-c2nn(CC(=O)NCc3ccccc3)c3c2cnc2ccc(F)cc23)cc1C	0%	x	x	x	56
CCC(CO)(C(=O)OC1CC2CCC(C1)N2C)c1ccccc1 (stereo unspecified)	-17%	-20%	-18%	12µM*	49
O=C(CSc1nnc(CNC(=O)c2cccs2)o1)Nc1ccc(F)cc1F	-17%	14%	x	-19%	-34
O=C(CCC(=O)OCC(=O)c1ccc(Cl)cc1)NC1CCCCC1	-21%	37%	x	117%	-105*
CC(=O)OC(COC1C[C@@H]2CC[C@@]1(C)C2(C)C)C[N+]1(C)CCCCC1 (stereo partly specified)	-5%	3.3µM*	0%	2.9µM*	-18
Cn1c(NCc2ccco2)nc2c1c(=O)n(Cc1ccc(Cl)cc1)c(=O)n2C	u	9.3µM*	-8%	76%	-27
Clc1ccccc1Cc1noc(CN2CCN3CCCC3C2)n1 (stereo unspecified)	-13%	u	-3%	2.9µM*	-31
CCOc1ccc(NC(=O)C2CCN(S(=O)(=O)c3cccs3)CC2)cc1	-9%	u	-8%	u	-4
CC(=O)Nc1ccc(NC(=O)CSc2ccc(-c3cccnc3)nn2)cc1	0%	u	-7%	u	13
CC(C)(C)c1ccc(CN2CCN([C@H](c3ccccc3)c3ccc(Cl)cc3)CC2)cc1	x	17µM*	x	7.6µM*	x
CC1=C(C(N)=O)C(c2ccc(F)cc2)n2nc(-c3ccc(N(C)C)cc3)nc2N1 (stereo unspecified)	-7%	x	x	x	5
CN(C)CCN1C(=O)C(=O)/C(=C(/O)c2ccc3c(c2)OCCO3)C1c1ccccn1 (stereo unspecified)	34%	62%	u	55%	1
COCCNC(=O)/C(C#N)=C/c1c(F)cccc1Cl	-1%	0%	1%	-20%	-75*
c1ccc(CC2CCN(c3nc4ccccc4n4nnnc34)CC2)cc1	5%	-5%	1%	u	-102*
COc1ccc(C2OCC(C)([N+](=O)[O-])CO2)cc1 (stereo unspecified)	x	x	x	x	30
COc1ccccc1/C=C/C(=O)N1CCN(S(=O)(=O)c2cccs2)CC1	x	x	x	x	27
O=S1(=O)Nc2c(ccc3cccnc23)-c2ccccc21	0%	2.6µM*	u	-1%[5.75 µM]	x
Cc1ccc(NC(=S)/N=C(\N)Nc2nc(C)c3cc(C)ccc3n2)c(C)c1	-11%	u	12%	u	-86*
O=C(Oc1ccc[nH]c1=O)c1cc([N+](=O)[O-])cc([N+](=O)[O-])c1	79µM*	u	u	9%	16
Cc1ccccc1OCC(=O)OCC(=O)NC1CCCC1	x	x	x	x	-37
CCc1ccc(N2CCn3c2nc2c3c(=O)n(Cc3cccc(C)c3)c(=O)n2C)cc1	0%	x	x	x	5
CC(=O)Nc1nonc1NC(C)=O	-1%	4%	1%	25%	-17
CC1(C(=O)NS(=O)(=O)c2ccc(Cl)s2)CCN1C(=O)c1ccc(C2CCCCC2)cc1 (stereo unspecified)	x	x	x	x	38
